The record followed here is the supplement of paper PMC10646978.

Common to all, as to settings: modulator concentration 10 µM
For assay [1], the system named is RAW-Dual (murine macrophage reporter line). As to the kind of experiment: NF-kB reporter (SEAP) activity fold change vs agonist alone; higher = enhanced NF-kB activity. The procedure, abridged: (§1)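 Compound reached 10 μM final in each well by pin transfer, onto RAW-Dual murine macrophage reporter cells seeded at 50 000 per well in 384-well plates. After 1 hour at 37 °C, the cells were stimulated overnight with a PRR agonist. SEAP in the supernatant was read with QUANTI-Blue at 620 nm absorbance for NF-κB, and Lucia luciferase was read with QUANTI-Luc luminescence for IRF. Each signal was turned into fold change against the mean agonist-only control on the same plate, and two replicate plates were averaged with propagated errors.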

For assay [2] the test system is unchanged. As to the kind of experiment: IRF reporter (Lucia luciferase) activity fold change vs agonist alone; higher = enhanced IRF activity. The gist of the method:
as §1

For assay [3] the test system is unchanged. As to the kind of experiment: viability score (confluency relative to resting cells, overnight) (fraction); higher = more viable, active = viable (0.7 or more). The procedure, abridged:
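In 384-well plates, RAW-Dual macrophages received compound at a final 10 μM overnight. Two confluency masks were then made with IncuCyte software from IncuCyte images of all imaged wells. The viability score is defined as confluency relative to resting cells. Passing the cutoff required both masks to lie above 70% of resting cells.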

The mark [4] stands for this setting: agonist: CpG ODN 1826 0.5 ug/mL.

± gives the standard deviation.

Regarding `COC(=O)C1=C(C)NC(C)=C(C(=O)OC)C1c1ccc(-c2ccc(Cl)cc2Cl)o1`, the NF-kB reporter in assay [1] (setting [4]) was determined as 1.01 ± 0.081; in assay [1] (agonist: LPS 0.1 ug/mL), 0.943 ± 0.064; in assay [1] (agonist: MPLA […]) it was 0.922 ± 0.092. Moreover, the figures for the IRF reporter in assay [2] (agonist: 3'3'-cGAMP 10 ug/mL), in assay [2] (agonist: LPS 0.1 ug/mL) and in assay [2] (agonist: MPLA […]) were 0.872 ± 0.022, 1.23 ± 0.11 and 1.22 ± 0.22, respectively. In addition, in assay [3], the viability score is 1.02 (active).
Take `Cc1cc(=O)n2c(-c3cccc(NC(=O)C4CCCO4)c3)csc2n1` (stereo not given): the NF-kB reporter came out at 1.25 ± 0.072 in assay [1] (setting [4]), 1.04 ± 0.089 in assay [1] (agonist: LPS 0.1 ug/mL) and 1.01 ± 0.037 in assay [1] (agonist: MPLA […]). In addition, the IRF reporter in assay [2] (agonist: 3'3'-cGAMP 10 ug/mL) was found to be 0.973 ± 0.093; in assay [2] (agonist: LPS 0.1 ug/mL) it was 1.04 ± 0.11; in assay [2] (agonist: MPLA […]), 0.936 ± 0.18. Moreover, in assay [3], the viability score was 0.999 (active).
For `CCCCCCC=CCCCCCCCc1cccc(O)c1C(=O)O`, the NF-kB reporter in assay [1] (setting [4]) turned out to be 0.897 ± 0.067; in assay [1] (agonist: LPS 0.1 ug/mL), 0.987 ± 0.069; in assay [1] (agonist: MPLA […]), 0.96 ± 0.029. Also, the values for the IRF reporter in assay [2] (agonist: 3'3'-cGAMP 10 ug/mL), in assay [2] (agonist: LPS 0.1 ug/mL) and in assay [2] (agonist: MPLA […]) were 0.774 ± 0.043, 0.991 ± 0.12 and 1.06 ± 0.14, respectively. The viability score in assay [3] is 1 (active).
Consider `O=C(COc1cccc2ccccc12)NCc1ccncc1`, for which the NF-kB reporter came to 0.804 ± 0.069 in assay [1] (setting [4]), 1.1 ± 0.06 in assay [1] (agonist: LPS 0.1 ug/mL) and 1.02 ± 0.12 in assay [1] (agonist: MPLA […]). Further, the IRF reporter in assay [2] (agonist: 3'3'-cGAMP 10 ug/mL) is 0.981 ± 0.052; in assay [2] (agonist: LPS 0.1 ug/mL) it was 1.34 ± 0.12; in assay [2] (agonist: MPLA […]), 1.06 ± 0.098. Moreover, in assay [3], the viability score was 1.01 (active).
Regarding `CNCC[C@@H](Oc1cccc2ccccc12)c1cccs1` [Prestw-1708], the NF-kB reporter in assay [1] (setting [4]) is 0.661 ± 0.054; in assay [1] (agonist: LPS 0.1 ug/mL), 0.98 ± 0.073; in assay [1] (agonist: MPLA […]) it was 1.18 ± 0.19. The IRF reporter turned out to be 1.19 ± 0.076 in assay [2] (agonist: 3'3'-cGAMP 10 ug/mL), 1.11 ± 0.16 in assay [2] (agonist: LPS 0.1 ug/mL) and 1.16 ± 0.28 in assay [2] (agonist: MPLA […]). Also, the viability score in assay [3] is 0.384 (inactive).
Take `COc1ccc(-c2nc3c4cnn(-c5ccc(C)cc5C)c4ncn3n2)c(O)c1`: the NF-kB reporter was found to be 1.03 ± 0.058 in assay [1] (setting [4]), 1.1 ± 0.086 in assay [1] (agonist: LPS 0.1 ug/mL) and 0.991 ± 0.11 in assay [1] (agonist: MPLA […]). Besides, the IRF reporter in assay [2] (agonist: 3'3'-cGAMP 10 ug/mL) is 1.05 ± 0.059; in assay [2] (agonist: LPS 0.1 ug/mL), 1.25 ± 0.14; in assay [2] (agonist: MPLA […]), 1.09 ± 0.27. Besides, in assay [3], the viability score was 1 (active).
Take `CC(C)Sc1ccc(CC(=O)NC2CCN(c3cc4c(nn3)CCCC4)CC2)cc1`: the NF-kB reporter in assay [1] (setting [4]) came out at 0.556 ± 0.041; in assay [1] (agonist: LPS 0.1 ug/mL), 1.19 ± 0.11; in assay [1] (agonist: MPLA […]), 1.02 ± 0.076. Also, the IRF reporter in assay [2] (agonist: 3'3'-cGAMP 10 ug/mL) was found to be 0.847 ± 0.04; in assay [2] (agonist: LPS 0.1 ug/mL) it was 1.26 ± 0.27; in assay [2] (agonist: MPLA […]), 1.51 ± 0.47. In addition, the viability score in assay [3] is 0.973 (active).
Consider `CC(C)CCn1c(COc2ccccc2)nc2ccccc21`, for which the NF-kB reporter in assay [1] (setting [4]) is 0.892 ± 0.067; in assay [1] (agonist: LPS 0.1 ug/mL) it was 1.02 ± 0.078; in assay [1] (agonist: MPLA […]), 0.995 ± 0.028. In addition, the results for the IRF reporter in assay [2] (agonist: 3'3'-cGAMP 10 ug/mL), in assay [2] (agonist: LPS 0.1 ug/mL) and in assay [2] (agonist: MPLA […]) were 0.914 ± 0.033, 1.04 ± 0.048 and 1.09 ± 0.1, respectively. Also, the viability score in assay [3] was 0.999 (active).
As to `O=C(NC(=S)Nc1ccc2[nH]c(=O)[nH]c2c1)c1ccc(F)cc1`, the NF-kB reporter worked out at 0.943 ± 0.095 in assay [1] (setting [4]), 1.03 ± 0.066 in assay [1] (agonist: LPS 0.1 ug/mL) and 0.933 ± 0.064 in assay [1] (agonist: MPLA […]). For the same compound, the IRF reporter in assay [2] (agonist: 3'3'-cGAMP 10 ug/mL) was 0.927 ± 0.032; in assay [2] (agonist: LPS 0.1 ug/mL) it was 1.26 ± 0.13; in assay [2] (agonist: MPLA […]), 1.05 ± 0.16. Also, the viability score in assay [3] is 1.01 (active).
As for `C1=C(c2ccccc2)Nc2nnnn2C1c1ccccc1` (stereo not given), the NF-kB reporter in assay [1] (setting [4]) was determined as 0.951 ± 0.076; in assay [1] (agonist: LPS 0.1 ug/mL), 0.945 ± 0.077; in assay [1] (agonist: MPLA […]), 0.996 ± 0.097. For the same compound, the IRF reporter is 0.949 ± 0.087 in assay [2] (agonist: 3'3'-cGAMP 10 ug/mL), 1.34 ± 0.28 in assay [2] (agonist: LPS 0.1 ug/mL) and 1.46 ± 0.36 in assay [2] (agonist: MPLA […]). Besides, the viability score in assay [3] is 1.01 (active).
